Compound activity as filed in PubChem BioAssay.
UGM FP inh: Mtb UDP-galactopyranose mutase inhibition; purified UGM, fluorescence polarization probe displacement; inhibition, % at 10 µM; 320,000 compounds, 0.06% hits; in the data active = inhibition above about 10%, passing the limit was not always enough
Rv3671c protease: inhibitors of M. tuberculosis serine protease Rv3671c | P9WHR9 | inhibition, % at 5.96 µM | 320,000 compounds, 0.048% hits | AID 2606; in the data active = inhibition above about 38%;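 note: extracellular domain of Rv3671c used as enzyme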
Mtb FBA inh: inhibitors of M. tuberculosis fructose-bisphosphate aldolase; purified M. tuberculosis FBA, fluorescence read-out; P9WQA3; 360,000 compounds, 2.3% hits; inhibition, % at 1 µM; in the data active = inhibition above about 27%
Target sequence (P9WQA3 whole entry, looked up): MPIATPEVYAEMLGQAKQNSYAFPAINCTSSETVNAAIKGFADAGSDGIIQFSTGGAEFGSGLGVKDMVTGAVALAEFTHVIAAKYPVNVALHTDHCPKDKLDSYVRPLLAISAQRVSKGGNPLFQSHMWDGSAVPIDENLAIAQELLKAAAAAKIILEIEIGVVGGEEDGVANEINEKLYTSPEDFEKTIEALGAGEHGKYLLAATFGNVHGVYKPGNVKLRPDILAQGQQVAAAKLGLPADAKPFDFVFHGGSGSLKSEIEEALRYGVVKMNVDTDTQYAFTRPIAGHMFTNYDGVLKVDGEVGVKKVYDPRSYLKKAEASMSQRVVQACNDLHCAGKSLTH
GDH-TPI counter: inhibits GDH-TPI coupling enzymes, artifact for Mtb FBA screen. GDH-TPI coupled enzyme counterscreen, NADH absorbance. inhibition, % at 4.8 µM. 360,000 compounds, 1.2% hits. AID 588335; in the data active = inhibition above about 30%
Mtb hypoxia inh: inhibitors of hypoxia-regulated fluorescent reporter in Mycobacterium tuberculosis | M. tuberculosis hypoxia-regulated fluorescent reporter, fluorescence | 300,000 compounds, 0.1% hits | fluorescence inhibition, % (concentration not given with the values) | AID 1159583; in the data active = fluorescence inhibition mostly above about 23%, no sharp cut-off; inactive = mostly below about 17%
FadD28 binding: M. tuberculosis FadD28 bisubstrate binding inhibition | FadD28 bisubstrate probe binding, fluorescence polarization | 360,000 compounds, 0.22% hits | inhibition, % at 12.5 µM; in the data active = inhibition above about 8.5%, passing the limit was not always enough
Hits are given with their value; . = inactive; / = no result given; + = active, no number. Hits are enriched below; roughly 3.5% of the tested compounds scored in any of these assays.

SMILES	UGM FP inh	Rv3671c protease	Mtb FBA inh	GDH-TPI counter	Mtb hypoxia inh	FadD28 binding
COc1ccccc1NC(=O)CC1SC(=NN=C2CCCc3ccccc32)NC1=O (configuration not stated)	/	/	/	/	.	/
CCN(CC)CCn1c(SCC(=O)Nc2cccc(OC)c2)nc2c(sc3ccccc32)c1=O	.	.	.	.	.	.
C#CCOCCOCCOCCNc1nc(N2CCN(C(=O)C(CC(N)=O)n3cc(C(N)C(C)C)nn3)CC2)nc(N2CCN(C(=O)C(CCCN=C(N)N)n3cc(C(N)C(C)CC)nn3)CC2)n1 (configuration not stated)	/	/	/	/	.	/
COc1ccccc1N1CCN(C(=O)c2cc3c(=O)n4ccccc4nc3s2)CC1	.	.	.	.	.	.
COc1ccc(/C=C2/N=C(SC)NC2=O)cc1OC	.	.	.	40	.	.
COCCCn1c(=N)c(C(=O)NC2CCCCC2)cc2c(=O)n3ccccc3nc21	.	.	+	.	.	.
O=c1c2c(nc(NCCO)n1CC1CCCCC1)-c1ccccc1CC21CCCC1	.	.	42.9	.	/	.
CCN(CC)S(=O)(=O)c1ccc2nc(NC(=O)c3cccs3)sc2c1	.	.	.	35	/	.
Cc1ccc(N2CC(NS(=O)(=O)c3cccnc3)CC2=O)cc1C (configuration not stated)	.	.	.	.	.	.
Cc1cccc(-n2c(=O)c(C#N)cc3c(=O)n4ccccc4nc32)c1	.	.	+	.	.	.
Nc1ncc(Br)cc1Br	/	.	.	.	.	.
Cc1cc(C)nc(NS(=O)(=O)c2ccc(NC(=O)c3nn(-c4ccccc4)ccc3=O)cc2)n1	.	.	.	.	.	.
Cc1ccc(/C=N/NC(=O)c2nnn(-c3nonc3N)c2CSc2ccccc2)o1	.	.	.	40	/	.
O=C(N/N=C/c1ccc(N2CCOCC2)cc1)c1ccc(O)cc1	.	.	.	66	/	.
Cc1cccc(/C=N/NC(=O)c2cc3c(s2)-c2ccccc2CC3)c1	.	.	.	34	/	.
CCOc1ccc2ccccc2c1C=NNC(=O)c1cc(C)[nH]n1	/	/	/	/	.	/
CC1(C)CC(=O)C2=C(C1)Nc1ccccc1NC2c1cccnc1 (configuration not stated)	.	.	.	37	.	.
CCOC(=O)c1c(C)oc2ccc(O)c(CN3CCCCC3)c12	.	.	.	.	.	.
CCN(CC)S(=O)(=O)c1ccc(NN=Cc2cc(OC)c(OC)cc2OC)nc1	/	/	/	/	.	/
COc1ccc2c(c1)c(C(=O)N/N=C/c1cn(C)c3ccccc13)c(C)n2C	.	.	.	37	/	.
CCOc1ccc(CCNS(=O)(=O)c2c(C)nc3scc(C)n3c2=O)cc1OCC	.	.	.	33	.	.
CC(/C=C/c1ccc2c(c1)OCO2)=NNC(=O)C(O)c1ccccc1 (configuration not stated)	/	/	/	/	.	/
O=C(NCC1CCCO1)c1cc2ccccc2[nH]1 (configuration not stated)	.	.	.	.	.	.
C=CCNC(=S)NN=Cc1ccc(OCc2ccccc2Cl)cc1	/	/	/	/	.	/
Cc1ccnc(NC(=O)CCC(=O)N(CC(=O)NC2CCCCC2)Cc2ccccc2)c1	.	.	.	.	.	.
SMILES	UGM FP inh	Rv3671c protease	Mtb FBA inh	GDH-TPI counter	Mtb hypoxia inh	FadD28 binding
CC(=O)c1ccc(N2CCN(C(=O)c3ccc(Cl)c(NC4=NC5CS(=O)(=O)CC5S4)c3)CC2)cc1 (configuration not stated)	.	.	.	42	.	.
c1ccc(CCNc2cnccn2)cc1	.	.	+	.	.	.
CCOC(=O)C1=C(C)NC(SC)=C(C#N)C1CC(C)C (configuration not stated)	.	.	.	32.4	.	.
COc1ccccc1CN1C(CC(C)=O)c2cc(C(F)(F)F)ccc2S1(=O)=O (configuration not stated)	/	/	/	/	.	/
O=C1CCN(CCc2ccccc2)CCN1C(CO)c1ccccc1 (configuration not stated)	/	/	/	/	.	/
COCCCNc1nc2nonc2nc1N(C)CC1CCCN1C (configuration not stated)	.	.	.	36	.	.
Cn1c(SCC=Cc2ccccc2)nnc1-c1cnccn1	/	/	/	/	.	/
Cc1ccc(C=NNC(=O)CN2CCN(S(=O)(=O)c3ccc(Br)cc3)CC2)s1	/	/	/	/	.	/
CCCc1c(C)c2ccc(OCC(C)=O)cc2oc1=O	.	.	124	.	/	.
CCc1ccc2c(c1)c(N=NC1=NC(=O)CS1)c(O)n2CC	.	.	.	31.0	.	.
NC(=O)COc1ccc2cc(-c3ccccc3)c(=O)oc2c1	.	.	+	31	.	.
CC1(C)CC(N2CCCC2)=CC(=[N+]2CCCCCC2)C1	.	.	.	.	.	.
CN1CC=C2C(C#N)=C(N)C(C#N)(C#N)[C@H](c3ccoc3)[C@H]2C1	.	.	61	.	/	.
COC(=O)COc1ccc2cc(-c3ccccc3)c(=O)oc2c1	.	.	+	38	.	.
CCCCOC(=O)Nc1nnc(/C=C/c2ccc(OC)cc2)s1	.	.	.	.	.	.
COC(=O)C1(CCSC)NC(c2ccc(O)cc2)C2C(=O)N(c3ccc(F)cc3)C(=O)C21 (configuration not stated)	.	.	114	.	.	.
CCOc1ccc2oc(-c3ccccc3)c(C(=O)O)c2c1	.	.	+	.	/	.
C(=NNc1ccccn1)c1ccc(N2CCOCC2)cc1	/	/	/	/	.	/
O=C(NN=Cc1ccncc1)c1cccc(NN=Cc2ccncc2)c1	/	/	/	/	.	/
CCC1CCC(C(=O)NNC(=O)c2cc(-c3ccco3)[nH]n2)CC1 (configuration not stated)	.	.	.	.	/	11
O=C(O)CNC(=O)CC1S/C(=N/N=C2CSC(=O)N2)NC1=O (configuration not stated)	/	/	/	/	.	/
Cc1ccc(S(=O)(=O)c2c(N)n(CCN3CCOCC3)c3nc4ccccc4nc23)cc1C	.	.	.	.	/	.
Nc1ccn(CC(=O)NC(CO)Cc2c[nH]c3ccccc23)c(=O)n1 (configuration not stated)	/	/	/	/	.	/
COc1cc(/C=N/NC(=O)c2cc(-c3ccccc3Cl)nc3ccccc23)cc(OC)c1O	.	.	.	39	/	.
CCOC(=O)c1[nH]c2ccccc2c1NC(C)=O	.	.	.	.	.	.
SMILES	UGM FP inh	Rv3671c protease	Mtb FBA inh	GDH-TPI counter	Mtb hypoxia inh	FadD28 binding
COc1ccc(C(=O)COC(=O)CNC(=O)c2ccc(C)s2)c(OC)c1	.	.	.	.	34.9	.
CC1=CN2C(=NC(=O)CC2(C)C(=O)N(CC(=O)NC2CCCC2)Cc2ccc(Cl)cc2)C=C1 (configuration not stated)	.	.	117	.	.	.
COc1ccc(OC)c(C=NNC(=O)c2ccc(=O)[nH]n2)c1	/	/	/	/	.	/
Clc1cccc(-c2ccnc3nc(-n4cccc4)nn23)c1	.	.	.	.	.	.
Nc1ncnc2c1nc(Br)n2C1OC2COP(=O)(O)OC2C1O (configuration not stated)	/	/	/	/	.	/
O=c1[nH]c(/C=C\c2ccc(O)c(O)c2)nc(O)c1[N+](=O)[O-]	.	/	.	.	/	.
N#Cc1c(-c2ccco2)cc(-c2ccc(F)cc2)nc1N	.	.	154	.	/	.
C=CCOC(=O)COc1ccc2c(C)c(CC)c(=O)oc2c1	.	.	64	.	.	.
COc1ccc(N=c2cc(-c3ccc(OC)cc3)oc3ccccc23)cc1	/	.	.	.	/	.
CCN(CC)c1ccc2cc(C(C)=O)c(=O)oc2c1	.	.	.	.	/	.
